Assay results: the supplement of paper PMC6718421
± gives the uncertainty stated by the source.

Test system: Caenorhabditis elegans N2 (wild type)
Assay: animals with crystals or spheres in anterior pharynx; higher = more object (crystal/sphere) accumulation
Conditions: 30 µM; 48 h; genotype: wild type N2; stage: L1 start
Description: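 Synchronized wild-type (N2) C. elegans L1 larvae (50 per well) were incubated in liquid NGM with E. coli HB101 and 30 uM of each wactive for 48 h. Live worms were scored by DIC and polarized-light microscopy for birefringent crystals or non-birefringent spheres in the anterior pharynx. At least 3 biological replicates were run with at least 20 worms each; the value is the mean % of animals carrying objects.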

| SMILES | animals [%] |
| --- | --- |
| O=C(Nc1ccc(-c2nc3ccccc3s2)cc1)c1ccccc1F [wact-415] | 100 |
| CCC1CCC(N2CCN(c3ccc([N+](=O)[O-])cc3)CC2)CC1 (stereo not drawn) [wact-6] | 3.24 ± 3 |
| O=[N+]([O-])c1ccc(-n2ccc3ccccc32)cc1 [wact-213] | 40.3 ± 22 |
| CCOc1ccc(-c2cnc3ccccc3n2)cc1 [wact-24] | 69.5 ± 6.4 |
| c1ccc(-c2noc(-c3cccs3)n2)cc1 [wact-7] | 0 |
| Clc1ccc(-c2cn3ccsc3n2)cc1 [wact-1] | 0 |
| c1ccc2nc(-c3nc4ccccc4o3)ccc2c1 [wact-40] | 12.5 ± 2.8 |
| O=C1CC(N2CCN(c3ccc([N+](=O)[O-])cc3)CC2)C(=O)N1c1ccccc1F (stereo not drawn) [wact-56] | 0 |
| O=C(c1ccc(Br)cc1)N1CCN(c2ccc([N+](=O)[O-])cc2)CC1 [wact-381] | 99.5 ± 0.5 |
| Cc1ccc(-c2cnc(-c3ccncc3)o2)cc1 [wact-23] | 0 |
| COc1ccccc1CNC(=O)c1ccccc1I [wact-402] | 0 |
| Cc1ccccc1C(=O)NCCc1ccccc1 [wact-406] | 0 |
| C=CCSc1nnc(-c2ccc(Cl)cc2Cl)o1 [wact-5] | 0 |
| CCSc1nnc(-c2ccc(Cl)cc2Cl)o1 [wact-4] | 0 |
| O=[N+]([O-])c1ccc(CSc2ccc(Cl)cc2)cc1 [wact-3] | 52.6 ± 13 |
| c1ccc(CSc2nnc(-c3ccccc3)o2)cc1 [wact-38] | 95.5 ± 3 |
| O=[N+]([O-])c1ccc(N2CCN(CC3CC=CCC3)CC2)cc1 (stereo not drawn) [wact-47] | 0 |
| O=C(Nc1cccc(Cl)c1)N1CCN(c2ccc([N+](=O)[O-])cc2)CC1 [wact-31] | 0 |
| Fc1ccc(-c2cn3ccsc3n2)cc1 [wact-433] | 0 |
| O=C(NCCCCc1ccccc1)c1ccccc1F [wact-400] | 0 |
| O=[N+]([O-])c1ccc(N2CCN(CC3CCCCC3)CC2)cc1 [wact-45] | 0 |
| Brc1ccc(-c2nnc(-c3ccccc3)o2)cc1 [wact-425] | 34.5 ± 9.2 |
| COc1ccc(C=Cc2ccccn2)cc1 [wact-622] | 0 |
| c1csc(-c2cnc3ccccc3n2)c1 [wact-21] | 0 |
| Ic1cccc(-c2nnc(-c3ccccc3)o2)c1 [wact-51] | 51.5 ± 14 |
| CCCc1nc(-c2ccc(-c3ccc(F)cc3)cc2)no1 [wact-390] | 88.33 ± 0.88 |
| O=[N+]([O-])c1ccc(N2CCN(CC3CC4C=CC3C4)CC2)cc1 (stereo not drawn) [wact-46] | 0 |
| O=C(Nc1ccc(I)cc1)c1ccco1 [wact-27] | 10 ± 8.3 |
